# Most compounds without a hit are left out; they make up all but 18% or so of the library.
# TDP1 block: TDP1 (human) enzyme inhibition; Q9NUW8; recombinant TDP1, AlphaScreen DNA substrate cleavage; Potency, µM (highest dose often 130 µM), usual class: inhibitors; 350,000 compounds, 0.28% hits; also: nearly all actives have a fitted effect of over 40% in size
# Target sequence (Q9NUW8 whole entry, looked up): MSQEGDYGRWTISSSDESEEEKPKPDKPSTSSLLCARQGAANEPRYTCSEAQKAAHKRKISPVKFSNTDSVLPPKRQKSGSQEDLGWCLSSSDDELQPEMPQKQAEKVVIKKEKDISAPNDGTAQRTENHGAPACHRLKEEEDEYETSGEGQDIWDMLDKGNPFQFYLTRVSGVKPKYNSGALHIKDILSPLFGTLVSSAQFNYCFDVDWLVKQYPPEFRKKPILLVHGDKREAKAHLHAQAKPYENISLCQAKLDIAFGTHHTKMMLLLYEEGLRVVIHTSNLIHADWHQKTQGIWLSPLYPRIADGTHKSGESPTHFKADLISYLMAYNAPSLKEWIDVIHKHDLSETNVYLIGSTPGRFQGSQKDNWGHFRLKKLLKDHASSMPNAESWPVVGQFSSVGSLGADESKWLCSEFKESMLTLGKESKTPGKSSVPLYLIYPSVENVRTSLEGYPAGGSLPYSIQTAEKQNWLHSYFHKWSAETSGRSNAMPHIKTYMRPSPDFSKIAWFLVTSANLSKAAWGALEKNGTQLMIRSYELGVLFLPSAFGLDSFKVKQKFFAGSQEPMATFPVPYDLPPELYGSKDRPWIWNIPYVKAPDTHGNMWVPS
#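 Compounds were preincubated with Tdp1 (1 nM final) for 15 min at room temperature before substrate (15 nM final) started a 5 min reaction; beads (10 ug/ml final) were then added for 10 min before AlphaScreen detection.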
# TDP1 cell CPT: growth inhibition of DT40 Tdp1-/-;hTDP1 cells with camptothecin (screen for TDP1 inhibitors); AID 686979; 420,000 compounds, 12% hits; chicken DT40 Tdp1-/-;hTDP1 cells + 20 nM CPT, ATP luminescence, 48 h; Potency, µM (titrated, usually from 46.2 µM), actives largely listed as inhibitors; also: nearly all actives have a fitted effect of over 55% in size
#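 Cell growth measured by CellTiter-Glo luminescence after a minimum 48 h, 37 C compound exposure with 20 nM CPT in Tdp1-knockout DT40 cells stably expressing hTDP1, seeded 400/well; qHTS titration format.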
# HepG2 viability: kills HepG2 cells in TGF-b inhibitor counter-screen; HepG2 CAGA-GFP viability, ATP luminescence, 18 h; Potency, µM (titrated, usually from 46.1 µM), actives largely listed as cytotoxic; 410,000 compounds, 0.76% hits
#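 HepG2 CAGA-GFP cells (1000/well, DMEM with 1% FBS) received compound, then TGF-beta at 500 pg/mL final, and were incubated 18 hours at 37 degrees C. Viability was read by CellTiter-Glo luminescence. Media-only wells were set as complete cell-killing and DMSO as no toxicity.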
# TGFb inhibitor: TGF-b pathway inhibition. HepG2 CAGA-GFP TGF-b/SMAD3 reporter, GFP fluorescence, 18 h; TGF-beta stimulated, 500 pg/mL final. Potency, µM (series often up to 46.1 µM), hits mostly inhibitors. 410,000 compounds, 1.2% hits. AID 588855; also: nearly all actives have a fitted effect of over 65% in size
#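 HEPG2 CAGA-GFP cells (1000/well, DMEM with 1% FBS) were pre-incubated 2 h at 37 degrees C, given compound by pin tool, then stimulated with TGF-beta at 500 pg/mL final for 18 h before per-cell GFP fluorescence imaging.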
# TDP1 cell noCPT: qHTS for Inhibitors of human tyrosyl-DNA phosphodiesterase 1 (TDP1): qHTS in cells in absence of CPT. Potency, µM (doses to about 46.2 µM), actives largely listed as inhibitors. AID 686978, 2013. 420,000 compounds, 15% hits. DT40 Tdp1-/- hTDP1 cells, no CPT, ATP luminescence, 48 h; also: nearly all actives have a fitted effect of over 55% in size
#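 Chicken DT40 Tdp1-/- cells stably complemented with human TDP1 were seeded at 400 cells/well with DMSO in place of 20 nM camptothecin. After compound pinning, cells grew at least 48 hr at 37 °C; viability read by CellTiter-Glo luminescence.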
# IL1B secr inh: inflammasome signaling inhibition, IL-1 beta readout. THP-1 LPS/ATP IL-1B secretion, AlphaLISA, 16 h; stronger effect = lower value. activity change, % at 57.5 µM. AID 743279. 360,000 compounds, 4.7% hits; in the data active = activity change below about -50%; inconclusive = mostly about -30% to -49%
#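 Secreted IL-1B measured by AlphaLISA bead assay after 16 h compound exposure of THP-1 cells; compounds (final up to 57.5 uM) added 1 h before LPS (250 ng/mL) and ATP (1.25 mM) stimulation; lower signal means less secretion.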
# Numbers stand for hits; . = inactive; ? = inconclusive; / = no result given; [ ] = dose if it differs, or a comment. Unless noted, calls follow the shape of the dose curve; as a rule, active = well fitted curve in the direction sought with a large enough effect; inconclusive = small, poorly fitted or top-dose-only effect, or another doubt; inactive = no such curve, though single readings can be large; an effect the other way counts as inactive or inconclusive.
SMILES,TDP1 block,TDP1 cell CPT,HepG2 viability,TGFb inhibitor,TDP1 cell noCPT,IL1B secr inh
C=Cc1ccc(Cn2c(C(=O)O)c(CNCc3ccccc3)c3ccc(OC)cc32)cc1,.,?,.,/,15µM,/
COc1ccc(-c2nc(C(=O)Nc3cccc(C(C)=O)c3)nn2-c2ccccc2Cl)cc1,.,18µM,.,.,16µM,/
COc1ccc2[nH]c(CCc3nc4c(OC)c(OC)ccc4[nH]3)nc2c1OC,/,.,.,.,.,/
Cc1cccc(/C=N/NC(=O)c2cc(-c3cccnc3)nc3ccccc23)c1,.,.,.,.,.,.
COc1ccc(/C=C/C(=O)NCC(=O)N/N=C(/CCC(=O)O)c2ccccc2)cc1,.,.,.,.,.,.
COc1ccc(CCNS(=O)(=O)c2ccc(S(=O)(=O)N3CCCC3)cc2)cc1OC,.,?,.,.,?,.
CCN(CC)c1c(C)nc2ccc(C(=O)Nc3cc(-c4ccccc4)ccc3OC)cn12,/,?,.,?,18µM,?
O=C(Nc1ccccc1N1CCOCC1)c1ccc([N+](=O)[O-])s1,.,16µM,.,11µM,16µM,.
COC(=O)c1cc(C(=O)c2c(C)cc3ccccn23)cc([N+](=O)[O-])c1,/,8.2µM,.,.,12µM,.
CCn1c(NCc2ccc(OC)c(OC)c2)nc2ccccc21,.,?,.,.,9.2µM,/
O=C(NCCN1CCC(n2c(=O)[nH]c3ccccc32)CC1)c1ccc(F)c(C(F)(F)F)c1,/,?,/,/,25.9µM,?
O=C(NNC(=O)c1cc(Cl)ccc1[N+](=O)[O-])c1csc(N2CCOCC2)n1,/,.,.,.,.,.
O=c1c2c([N+](=O)[O-])cc([N+](=O)[O-])cc2nc2ccccn12,/,?,.,.,?,.
Cc1cc(C)c2nc(N3CCC(C(=O)N4CCN(c5ncccn5)CC4)CC3)sc2c1,.,16µM,.,?,?,-78
CCC(C)Cn1cnc2c(SCc3ccccn3)nc(N)nc21 (stereo not drawn),/,.,.,.,?,.
COc1cccc(Nc2nc(-c3sc(C)nc3C)cs2)c1,.,.,.,?,?,.
CO[C@H]1COC(=O)[C@@H](Cc2ccccc2)NC(=O)[C@@H](C)COC(=O)CCC[C@@H]1C,.[21 µM],/,/,/,/,/
CCOC(=O)CSc1cccc2cccnc12,.,5.8µM,8.9µM,?,5.8µM,.
COc1cc(NS(=O)(=O)c2ccc(C)cc2)c2ncccc2c1,.,0.82µM,.,?,1.2µM,.
COc1ccc(N2CCN(C(CNC(=O)c3ccc(C)cc3)c3ccc4c(c3)OCO4)CC2)cc1 (stereo not drawn),.,8.2µM,.,?,5.8µM,/
CCOc1ccc(NC(=O)Cn2sc3nc(C)cc(C)c3c2=O)cc1,.,2.1µM,.,11µM,2.6µM,-89
Cc1cc(C)cc(C(=O)NC(CC(N)=O)c2ccc(N3CCC(Br)CC3)c([N+](=O)[O-])c2)c1 (stereo not drawn),/,?,.,?,?,.
COc1cc(NC(=O)[C@H]2O[C@@H](n3cnc4c(N)ncnc43)[C@H](O)[C@@H]2O)cc(OC)c1OC,/,.,.,.,.,.
Cc1cccc(C)c1NC(=O)c1ccc(N2CCCC2=O)cc1,.,.,.,.,.,?
COc1ccc(-c2cnnn2-c2ccc([N+](=O)[O-])cc2)cc1,.,.,.,.,?,.
SMILES,TDP1 block,TDP1 cell CPT,HepG2 viability,TGFb inhibitor,TDP1 cell noCPT,IL1B secr inh
COc1ccc(-c2cc(C(F)(F)F)nc(SCC(=O)Nc3cc(C)on3)n2)cc1,.,?,.,.,?,.
CC1(C)CC(=O)c2sc(NC(=O)c3ccccc3)nc2C1,.,/,/,/,/,/
CC1C(=O)N(Cc2cn(Cc3ccco3)nn2)CCS(=O)(=O)N1Cc1ccc(-c2ccncc2)cc1 (stereo not drawn),/,?,.,.,21µM,.
Cc1ccc(-c2noc(CNC(=O)c3ccc(C)c(Cl)c3)n2)cc1,.,?,.,?,23µM,/
CC(=O)n1nnc2ccccc21,.,/,.,.,/,/
COc1ccccc1OCCSc1nc(-c2ccc(C(C)(C)C)cc2)nc2cc(=O)[nH]n12,.,13µM,.,?,?,/
COc1ccc(-c2cn(-c3ccc(C)c(C)c3)c(=S)[nH]2)cc1OC,/,.,.,.,16µM,.
COc1cc(C(=O)NC(C)c2cccc3ccccc23)cc(OC)c1OC (stereo not drawn),.,?,.,.,20.6µM,-56.7
Fc1ccc(CNc2nc3c(-c4ccc(F)cc4)nnn3c3ccccc23)cc1,.,.,.,.,.,/
CCN(CC(=O)NCc1ccc(Cl)cc1)C(=O)CSc1ccc(F)cc1,/,?,.,.,?,.
O=C(c1ccc(Cl)cc1)c1c[nH]c(C(=O)C(Cl)(Cl)Cl)c1,.,12µM,.,.,12µM,-112
CC(=O)Oc1ccc(OC(C)=O)c(SCCCCCN2CCOCC2)c1,.,?,.,16µM,3.7µM,.
S=C(NCCc1ccccc1)N/N=C/c1cccc(Cl)c1Cl,.,.,.,?,.,.
CCOC(=O)c1ccccc1NC(=O)CSc1nnc(CC)n2c1cc1occc12,.,?,.,.,?,/
CCOC(=O)c1cnc2ccc(OCC)cc2c1Nc1cc(Cl)c(OC)cc1OC,.,15µM,.,.,26µM,/
Cc1ccccc1NS(=O)(=O)c1ccc(C(=O)NCC2(N3CCOCC3)CCCCC2)cc1,/,?,.,.,?,.
O=C(C[n+]1ccc2ccccc2c1)c1ccc(O)c(O)c1,/,.,.,.,.,/
CCN(CC(=O)NCc1ccc(Cl)cc1)C(=O)CSCC(=O)Nc1ccc(C)cc1,/,.,.,.,.,-93
COc1ccc(Nc2sc(C(=O)Nc3cccc(Cl)c3)c(N)c2C(=O)Nc2ccccc2OC)cc1,.,/,/,/,/,/
O=C(N/N=C/c1ccc(-c2ccc([N+](=O)[O-])cc2)o1)C(O)c1ccccc1 (stereo not drawn),.,?,.,.,?,-249
CCCn1c(C)nc2c(NC3CCN(Cc4ccccc4)C3)nc(C)nc21 (stereo not drawn),.,/,/,/,/,/
O=C(NCC(c1ccc2c(c1)OCO2)N1CCOCC1)C(=O)Nc1cccc(Cl)c1 (stereo not drawn),.,?,.,.,12µM,/
COc1ccc(CNc2oc(-c3ccc(COc4ccc(OC)cc4)o3)nc2C#N)cc1,.,?,.,.,?,/
